KDM5B inhibitor = inhibitors of human KDM5B histone demethylase. Q9UGL1. KDM5B demethylase, FDH-coupled NADH fluorescence (FDH is formaldehyde dehydrogenase). Potency, µM (doses to about 57.7 µM), most hits filed as inhibitors. actives 2.6% (n = 220,000). AID 1347165; active = well fitted inhibition curve with a large enough effect; also: 0% is about no effect; nearly all actives have a fitted effect of over 70% in size
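Inhibition is measured as reduced NADH fluorescence generation from FDH coupling to formaldehyde release. Truncated KDM5BΔAP at 200 nM final acts on H3K4me3 peptide (12.5 µM in substrate mix) in pH 7.5 HEPES buffer with Tween-20, 30 min, room temperature.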
An asterisk follows results filed as active; i = inactive. The entries come from a sample that favours hits as a whole. Potency is read from the fitted curve at half-maximal effect.

SMILES	KDM5B inhibitor
Cc1cnc(C(=O)N[C@@H]2CN(c3ccncn3)C[C@H]2CN(C)C)cn1	i
O[C@@H]1C[C@@H](c2nc(-c3ccccc3)no2)N(Cc2ncc[nH]2)C1	i
O=C(Cn1cnc(S(=O)(=O)N2CCOCC2)c1)N1CCN(c2ccc(F)cc2)CC1	i
COCc1nnc2n1CCC(NC(=O)c1ccc3cc[nH]c3c1)CC2 (stereo not given)	28.2µM*
CC(=O)N1CCN(c2cc(-c3noc([C@@H]4CCCN4Cc4ccccc4C)n3)ccn2)CC1	20µM*
Cn1cc(CN2Cc3c(cc(N4CCOCC4)nc3-c3cccnc3)C2=O)cn1	35.5µM*
O=C(c1ccno1)N1C[C@@H]2OCC(=O)N(Cc3ccccc3)[C@@H]2C1	i
CCC(O)c1cc2n(n1)CCN(C(=O)CCn1cnc3ccccc3c1=O)C2 (stereo not given)	i
CCCC(=O)NCC1CC2c3ccccc3C1c1ccccc12 (stereo not given)	i
CC(C)CCN1CCOc2cc(C(=O)NCc3cccs3)ccc2C1	i
CC(C)NC(=O)Cc1ccc(-n2c(=O)c3ccccc3n(Cc3cccc(Cl)c3)c2=O)cc1	i
Cc1cccc(-c2nocc2CCC(=O)NCc2ccccc2F)c1	i
COCCN1CC(CO)C2(CCN(Cc3sccc3C)CC2)C1 (stereo not given)	i
Cc1ccc(C(C)C)c(OCC(O)CNCc2ccccc2)c1 (stereo not given)	i
Cc1cc(-c2cc3c(cn2)CN(Cc2ccccc2F)CCN3)ccn1	35.5µM*
CN(Cc1ccsc1)C(=O)CCc1ccccc1	i
COc1ccc(-c2ccc3nc(-c4ccc(Cl)cc4)oc3c2)c(OC)c1OC	i
COc1ccc(-c2nc3cc(C)ccc3cc2CN2CCN(C(C)=O)CC2)cc1	i
CC(C)CCNC(=O)Cc1cccs1	i
O=C(NCC(F)(F)F)c1cccc(NC(=O)c2cccc3cccnc23)c1	i
Cc1nc2ccc(Cl)cc2cc1C(=O)NCc1ccc(C(N)=O)cc1	i
O=C(NCCc1c[nH]c2ccccc12)c1cnc2ccccc2n1	i
CC(C)Cn1c(COc2ccccc2Cl)n[nH]c1=S	i
CC(C)CCNC(=O)Cn1ccn2nc(-c3ccc(F)cc3)c(CO)c2c1=O	i
O=C(/C(Cl)=C/NCc1ccccn1)C(F)(F)F	i
SMILES	KDM5B inhibitor
O=C(NC1CCCCC1)c1ccc2c(c1)-c1ccccc1C2	i
COc1cccc([C@H]2CN(C(=O)c3ccc4cc[nH]c4c3)C[C@@H]2N)c1	31.6µM*
Cc1cc(C)c(-c2cc(-c3ccccc3)c3ccccc3n2)cc1C	i
O=C(CCn1ccn2nc3c(c2c1=O)CCCC3)NCc1ccc(F)cc1	i
COc1ccc(NC(=O)c2c(C)noc2C(C)C)cc1OC(F)F	i
CC(C)(C)c1ccc(SCC(=O)NC(C)(C#N)C2CC2)cc1 (stereo not given)	i
COc1ccc(-c2csc3ncnc(Nc4cccc(F)c4)c23)cc1	i
CSCc1noc(CNC(=O)CC(c2ccccc2)c2ccccc2Cl)n1 (stereo not given)	i
O=C(NCCc1ccccc1)c1cc(-c2ccc(Cl)cc2)on1	i
O=C(NCCc1noc(-c2cccnc2)n1)C1(c2ccccc2)CC1	i
COc1cc(OC)cc(C(=O)N2CCCC3(C2)NC(=O)N(Cc2ccc(C)cc2)C3=O)c1 (stereo not given)	i
O=C(NCc1cccs1)c1ccc2c(c1)OCCCO2	i
O=C(O)Cn1ccc2cc(OCCc3cccc(-c4ccc(F)cc4F)c3)cnc21	35.5µM*
O=C(c1cc(-c2cccnc2)c2nncn2n1)N1CCOCC1	89.1µM*
Cc1ccc(Nc2nc(C(=O)OCC(=O)c3ccc(Br)cc3)cs2)cc1	i
O=C1CC(c2ccccc2)N(C(=O)C2CC2)CCCN(C(=O)c2ccoc2)CCN1 (stereo not given)	i
Cc1cc(=O)n(CC(=O)NC(C)C)c(N2CCc3ccccc3C2)n1	i
Cc1onc(-c2ccccc2)c1C(=O)NC(C)CCc1ccccc1 (stereo not given)	i
OCc1cccc(-c2ccc3ncc(Nc4ccccc4Cl)n3n2)c1	i
COc1cccc(CNC(=O)c2cnc3c(-c4ccc(F)cc4)c(C)nn3c2C)c1	i
COc1ccc(NC(=O)CCc2nc3cc(Cl)ccc3n(CC(C)C)c2=O)cc1	i
CCOc1ccccc1CNC(=O)c1cccc2c1CCN2C(=O)CC	i
CCOCC1(C)COc2ccc(C(=O)N(C)c3ccccc3)cc2N1 (stereo not given)	i
N#Cc1cccc(-c2cn3c(n2)N(C(=O)c2cccs2)CCC3)c1	28.2µM*
Cn1c(SCc2cccc(Cl)c2)nc(=O)c2c1NC(=O)CC2c1ccc(OCC(N)=O)cc1 (stereo not given)	i
SMILES	KDM5B inhibitor
CCn1ncc(C(=O)N[C@@H]2CN(c3ncccn3)C[C@H]2CN(C)C)c1C	25.1µM*
CS(=O)(=O)N1CCc2ccc(C(=O)Nc3ccc(F)cc3)cc21	i
COc1ccc(S(=O)(=O)N2C[C@@H]3C[C@H](C2)c2ccc(NS(=O)(=O)c4cccc(F)c4)c(=O)n2C3)cc1	i
CCOc1cccc2cc(-c3cc(=O)oc4cc(C)ccc34)oc12	i
COc1cccc(C(=O)NN2CC(O)=C(c3nc(-c4ccc(Cl)cc4)cs3)C2=N)c1	i
O=C1CSc2ccc(C(=O)NNC(=O)c3ccc(COc4ccccc4)o3)cc2N1	i
